The full list was thinned out, with hits kept by preference.
Sm TGR block: inhibitors of Schistosoma mansoni thioredoxin glutathione reductase; Q962Y6; purified TGR, DTNB reduction, TNB absorbance 405 nm; Potency, µM (top dose mostly 114 µM), for inactives: top-dose activity change, negative = inhibition, usual class: inhibitors; actives 3% (n = 360,000); AID 485364; note: potency is the fitted concentration of half-maximal effect; % is set by controls: 0 for no effect and ±100 for the full control effect; nearly all actives have a fitted effect of over 60% in size
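TGR 20 nM + NADPH 100 uM (dispensed conc.), cpd preinc 15 min RT; start with NADPH (500 uM addition) then DTNB (15 mM addition). Kinetic TNB absorbance, 405 nm filter. Four-parameter Hill fit across titration.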
TbPYK inhibitor: inhibitors of Trypanosoma brucei pyruvate kinase. TbPYK enzyme, Kinase-Glo Plus ATP luminescence, 45 min. AID 624173. actives 0.12% (n = 410,000). Potency, µM (doses to about 76.8 µM), for inactives: top-dose activity, negative = inhibition, most hits filed as inhibitors. Q57TT1; note: potency is the fitted concentration of half-maximal effect; % is set by controls: 0 for no effect and ±100 for the full control effect; nearly all actives have a fitted effect of over 50% in size
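Quantitative HTS: titrated library compounds versus trypanosomal pyruvate kinase in TEA buffer (pH 7.2) containing KCl, MgCl2, BSA and Tween-20. Reactions were initiated with ADP, 130 uM final. Kinase-Glo Plus luminescence was read after 45 min at RT.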
Shiga toxin inh: Shiga toxin inhibition | inhibition, % at 38.7 µM | actives 9.2% (n = 290,000) | Vero cells, Shiga toxin protein synthesis inhibition reporter | AID 2315; in the data active = inhibition mostly above about 28%, no sharp cut-off; inactive = mostly below about 43%; note: 0% is about no effect
FBPA Giardia inh: Giardia lamblia aldolase inhibition. A8B2U2. purified Giardia FBPA. Potency, µM (titrated, usually from 59.6 µM), without a hit: at the highest dose activity, negative = inhibition, hits mostly inhibitors. actives 0.71% (n = 290,000). AID 2451; note: potency is the fitted concentration of half-maximal effect; % is set by controls: 0 for no effect and ±100 for the full control effect; nearly all actives have a fitted effect of over 55% in size
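Giardia FBPA (40 nM reagent) was preincubated 10 min at RT with compound (up to 57.5 uM final), then substrate plus GAPDH/TPI/NAD/arsenate coupling system with diaphorase/resazurin was added; resorufin fluorescence (525/598 nm) was read after 20 min.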
LmPK inh: LmPK (Leishmania mexicana) enzyme inhibition; Q27686; purified LmPK, Kinase-Glo ATP luminescence, 1 h; Potency, µM (highest dose often 57.5 µM), without a hit: at the top dose activity change, negative = inhibition, hits mostly inhibitors; actives 0.37% (n = 290,000); AID 1721; note: potency is the fitted concentration of half-maximal effect; % is set by controls: 0 for no effect and ±100 for the full control effect
Target sequence (Q27686 whole entry, looked up): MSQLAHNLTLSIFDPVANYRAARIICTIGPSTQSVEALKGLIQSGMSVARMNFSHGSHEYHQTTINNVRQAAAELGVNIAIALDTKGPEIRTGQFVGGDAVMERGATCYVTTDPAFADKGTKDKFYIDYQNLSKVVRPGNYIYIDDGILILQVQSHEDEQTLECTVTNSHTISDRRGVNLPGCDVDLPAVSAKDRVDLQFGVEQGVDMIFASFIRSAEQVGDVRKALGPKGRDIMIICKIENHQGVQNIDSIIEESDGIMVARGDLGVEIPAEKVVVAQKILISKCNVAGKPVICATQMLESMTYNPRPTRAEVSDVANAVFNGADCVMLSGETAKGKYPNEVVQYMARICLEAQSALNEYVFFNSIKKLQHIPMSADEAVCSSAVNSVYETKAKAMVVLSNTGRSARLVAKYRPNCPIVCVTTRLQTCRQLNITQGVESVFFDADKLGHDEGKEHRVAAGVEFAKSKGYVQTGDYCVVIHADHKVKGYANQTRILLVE
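Screened at intermediate enzyme activity to detect both inhibitors and activators: LmPK at 0.1 nM, with a 0.5 nM enzyme column as activation reference. PEP 0.5 mM, ADP 0.1 mM; ATP detected by luminescence after 1 h.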
CHX counter: counter-screen for Shiga toxin inhibitors: cycloheximide protein synthesis inhibition | cell reporter, cycloheximide protein synthesis inhibition counterscreen | max response, % | actives 12% (n = 300,000); in the data active = max response mostly above about 13%, no sharp cut-off; inactive = mostly below about 14%; note: read at 38.3 µM for the half of the compounds with a filed dose; 0% is about no effect
Active calls of the source: *; ? = inconclusive; . = not tested or not shown; [ ] = remark or other dose. Unless noted, calls come from the whole dose curve; as a rule, active = well fitted curve in the direction sought with a large enough effect; inconclusive = small, poorly fitted or top-dose-only effect, or another doubt; inactive = no such curve, though single readings can be large; an effect the other way counts as inactive or inconclusive.

SMILES	Sm TGR block	TbPYK inhibitor	Shiga toxin inh	FBPA Giardia inh	LmPK inh	CHX counter
COc1cc(/C=C2\SC(=Nc3ccccc3)N(CCc3c[nH]c4ccccc34)C2=O)ccc1OC(C)C(=O)O (stereo not given)	2%	-7%	-9	11%	3%	4
CN(C)c1ccc(-c2nnc(-c3cccs3)o2)cc1	-2%	-6%	34	0%	4%	11
O=C(O)/C=C/C(=O)Nc1cccc2cccnc12	15%	-1%	33	-7%	3%	-3
COC(=O)c1cccc(NC(=O)c2cccc(OC)c2)c1	10%	-15%	104*	1%	?	53*
COc1ccc(OCc2cc(C(=O)N(C)Cc3cc(C)no3)no2)c(Cl)c1	-1%	1%	99*	-1%	9%	72*
CCOc1ccccc1NC(=O)CCC(=O)Nc1nnc(C2CCCCC2)s1	1%	7%	11	12%	0%	4
Cc1ncoc1C(=O)N1CCc2c([nH]c3ccccc23)C1C1CCCCC1 (stereo not given)	-20%	-5%	72*	-1%	-2%	52*
CCn1c(=S)sc2c(=O)n(-c3ccccc3)c(=S)[nH]c21	22µM*	0%	-18	-15%	19%	5
Nc1ccc(O)cc1C(=O)OCC(=O)C12CC3CC(CC(C3)C1)C2	-28%	?	42	?	1%	20
O=C(O)C1=C(CSc2nnnn2CS(=O)(=O)O)CS[C@@H]2[C@H](NC(=O)[C@H](O)c3ccccc3)C(=O)N12	.	-7%	.	.	.	.
Cc1cccc(NC(=O)c2c(NC(=O)c3ccccc3)sc3c2CCC3)c1	-6%	7%	.	.	.	.
CCOc1cccc(N2C(=O)CC(NNC(=O)c3ccc(Br)o3)C2=O)c1 (stereo not given)	25µM*	1%	-8	2%	0%	14
Cc1ccc(CNc2ccc3c(c2)ncn3C)cc1	-2%	-8%	81*	-21%	-2%	46*
CCOC(=O)CC1(NC(=O)C2CCC(=O)N(CCc3ccc(OC)cc3)C2)CCCCC1 (stereo not given)	-16%	0%	2	-1%	10%	29*
Cn1c(=O)[nH]c(=O)c2c1nc(N1CCOCC1)n2CCCSc1ncccn1	-4%	1%	-4	0%	0%	11*
Cc1cc2ccccc2n1CCNC(=O)c1cccc(Cl)c1	30%	0%	.	.	.	.
CCOc1ccc(N(CC)S(=O)(=O)c2cc(Br)cc3c2N(C(C)=O)C(C)C3)cc1 (stereo not given)	3%	3%	.	.	.	.
Clc1ccccc1/C=N/c1cc(-c2ccccc2)nn1-c1ccccc1	0%	-12%	52*	0%	-3%	33*
COc1cccc(C(=O)Nc2cccc(OC(C)=O)c2)c1	-4%	-2%	52*	13%	25µM*	45*
CCOC(=O)Cc1ccc(NC(=O)N2CC(C)Oc3ccc(Cl)cc32)cc1 (stereo not given)	0%	-3%	.	.	.	.
CC(C)(C)NC(=O)CCSc1nnc(-c2ccco2)o1	10%	0%	37	-6%	4%	27*
O=C(Nc1sc2c(c1C(=O)NCc1ccco1)CCCC2)c1ccc2c(c1)OCO2	-33%	-8%	89*	2%	-1%	44*
N#CCn1cnc2sc(-c3ccccc3)cc2c1=O	-11%	1%	58	4%	1%	27*
CCOc1ncccc1-c1nc(-c2cccs2)no1	-7%	1%	60*	12%	4%	50*
CC(=O)c1ccc(NC(=O)c2ccc(N3C(=O)c4cccnc4C3=O)cc2)cc1	?	2%	32	-5%	2%	22*
SMILES	Sm TGR block	TbPYK inhibitor	Shiga toxin inh	FBPA Giardia inh	LmPK inh	CHX counter
CCOC(=O)CC(=O)CSc1ncnc2c1cnn2-c1ccccc1	-2%	-5%	81*	-7%	-1%	58*
CCCCCCCN[C@H]1CCC[C@@H]1CCCCCCC(=O)O	.	.	.	-5%	.	.
CCN(CC)CCNC(=O)c1[nH]c2ccccc2c1Sc1ccc(Cl)cc1	0%	-3%	.	.	.	.
CC(C)(C)c1ccc(C(=O)N/N=C/c2cccc(Cl)c2)cc1	-3%	8%	27	-11%	2%	20
CCC(C)NC(=O)C1=CC(c2ccc3c(c2)OCO3)=NS(=O)(=O)N1C (stereo not given)	4%	-12%	.	.	.	.
CC(=O)c1sc2nc(-c3cccs3)ccc2c1N	-1%	-7%	101*	-23%	-13%	46*
